Compounds without any hit were thinned out: in the full panel of roughly 83,000, 20% have a hit.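 How to read the values: 0–100, growth inhibition (40 = 60% inhibited); 0, no net growth; -100 to 0, cell death (-40 = 40% of starting cells died; -100 = all dead).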 Values without a mark were called inactive. Active and inactive are the calls of the source. Rule for the calls: active = growth percent below 10; inactive = the rest.
Columns and labels:
Assay in all cases: NCI-60 one-dose screen, 48 h (100 = growth as untreated, 0 = no growth, -100 = all killed)
Details in all cases: 10 µM
[1] = system: HCT-15 colon
[2] = system: HT29 colon
[3] = system: SNB-75 CNS
[4] = system: SNB-19 CNS
[5] = system: U251 CNS
[6] = system: PC-3 prostate
[7] = system: SK-MEL-5 melanoma
[8] = system: UACC-62 melanoma
[9] = system: LOX IMVI melanoma
[10] = system: SK-MEL-28 melanoma

Compound | growth [1] | growth [2] | growth [3] | growth [4] | growth [5] | growth [6] | growth [7] | growth [8] | growth [9] | growth [10]
CN1/C(=C\C(I)C(I)C2=[N+](C)c3ccccc3C2(C)C)C(C)(C)c2ccccc21 (stereo not given) | 13.8% | 4.84% (active) | 14.5% | 18.9% | 7.67% (active) | 5.52% (active) | -97.4% (active) | 19.4% | 12% | 28.5%
COc1cc(CSc2nc3ccc(Cl)cc3c(=O)n2-c2ccccc2)cc(OC)c1OC | 52.5% | 67% | 75.8% | 80.6% | 88.6% | 73.2% | 81.3% | 64.1% | 79.3% | 103%
CCN(CC)CCOC(=O)c1ccc(NC(=O)Nc2cccc(Cl)c2)cc1 | 95.6% | 96.3% | 81.8% | 108% | 96.5% | 94.7% | 101% | 102% | 94.6% | 106%
COc1cccc2c1O/C(=C\c1ncc([N+](=O)[O-])n1C)C2=O | 5.88% (active) | -20.7% (active) | 39.2% | -2.3% (active) | -11.7% (active) | -21.2% (active) | -92.4% (active) | -77.7% (active) | -58.8% (active) | -25.4% (active)
Cc1ccc(C)c2c1sc1nc3n[nH]c(N)c3c(=N)n12 | 102% | 111% | 88.5% | 99% | 100% | 85.7% | 99.3% | 108% | 96.2% | 106%
COCCOC(=O)NC(=O)Nc1ccc(/C(=N/O)c2ccc(Cl)cc2)cc1 | 9.7% (active) | -20.5% (active) | 19.9% | 31.4% | 17.9% | 26.1% | -17.2% (active) | 15.7% | 22.5% | 69.1%
COc1cc(OC)cc(-c2n/c(=C\c3c(O)[nH]c4ccc(OC)cc34)cc3c2=Nc2ccccc2-3)c1 | 44.6% | 15.6% | 103% | 78% | 19.7% | 94.9% | 94.4% | 110% | 30.4% | 102%
COc1cc2nc(Sc3sc(N)nc3C)n(-c3ccc(Oc4ccccc4)cc3)c(=O)c2cc1OC | 79.9% | 75% | 86.7% | 105% | 87.6% | 65.2% | 76.8% | 81.4% | 78.3% | 97.9%
C[C@@H]1N=C(c2ccc(Br)cc2)Nc2nc3ccccn3c2C1=O | 30.7% | 17.5% | 50.2% | 82.6% | 54% | 63.2% | 31.9% | 49.2% | 52.4% | 66.2%
C/C(=N/NC(=O)c1sc(=S)n(C)c1N)c1cc2cc(Cl)ccc2o1 | 92.6% | 92.9% | 144% | 98.8% | 97.5% | 101% | 11.3% | 76.2% | 72.9% | 128%
CCCCNC(=O)Oc1ccc(/C(=C(\C)c2ccc(OC)cc2)c2ccc(OCCN3CCCCC3)cc2)cc1 | 0.377% (active) | 7.84% (active) | 70.6% | 69.9% | 38.9% | 43.3% | 44.7% | 44% | 20.1% | 2.55% (active)
CCc1ccc(-c2nnc(COc3ccc(-c4nc5ccccc5[nH]4)cc3OC)o2)cc1 | 52.9% | 61.7% | -27.1% (active) | 84.3% | 23.3% | 54.9% | 80.2% | 91% | 24.5% | 93.5%
CCn1nc(-c2ccccn2)c2cccnc2c1=S | 67.2% | 51.9% | 95.4% | 93.9% | 74.5% | 38.4% | 59.3% | 81.2% | 87.5% | 89.4%
O=C(Nc1cccc(Cl)c1)OCC(COC(=O)Nc1cccc(Cl)c1)(COC(=O)Nc1cccc(Cl)c1)[N+](=O)[O-] | 22.6% | 32% | 49.9% | 42.8% | 34.7% | 24.1% | 44.2% | 31.9% | 15.6% | 51.1%
O=C1CC[C@@H](C(=O)N[C@H]2CSSC[C@@H](C(=O)N/C=C/c3ccc(O)cc3)NC(=O)[C@H](Cc3ccccc3)NC(=O)[C@@H]3CCCN3C(=O)[C@@H]3CCCN3C2=O)N1 | 97% | 99.8% | 100% | 94.4% | 96.2% | 87.3% | 97.5% | 99.7% | 94.5% | 101%
Cc1ccc(S(=O)(=O)N2CCc3ccccc3CC2)cc1 | 78.4% | 91.8% | 78.6% | 68% | 56.3% | 36.4% | 46.1% | 74.1% | 76.4% | 94.6%
FC(F)(F)c1ccc(-c2nc(-c3nc4cc(Cl)c(Cl)cc4[nH]3)c3ccccn23)cc1 | 82.6% | 55.9% | -16.1% (active) | 84.4% | 47.6% | 48.3% | 53.4% | 71.1% | 62.6% | 57.4%
Cc1ccc(C2C=C(c3ccc(Cl)cc3)N=C3SC=CN32)c(Br)c1 (stereo not given) | 75.1% | 67.9% | 75.5% | 74.2% | 60.3% | 65.5% | 84.8% | 83.3% | 55.9% | 105%
O=C(Cn1ccc(=O)[nH]c1=O)c1ccc([N+](=O)[O-])o1 | 94.7% | 101% | 103% | 120% | 95.2% | 85.8% | 90.7% | 87% | 80% | 95.3%
Cc1cccc2c1O/C(=C\c1ncc([N+](=O)[O-])n1C)C2=O | 5.68% (active) | -21% (active) | 8.32% (active) | -5.53% (active) | -17.5% (active) | -22.4% (active) | -92.2% (active) | -66.3% (active) | -39.6% (active) | -17.8% (active)
CC(Oc1ccc(Cl)cc1)c1ccccc1 (stereo not given) | 112% | 106% | 97.3% | 99.7% | 102% | 93.4% | 100% | 97.6% | 97.5% | 106%
C/C(=N\NC(N)=S)C(C)(C)O | 101% | 61% | 91.2% | 106% | 88.1% | 90.1% | 101% | 103% | 95.1% | 98.5%
c1ccc(CNc2nc(Nc3ccc(-c4nc5ccccc5[nH]4)cc3)c3cn[nH]c3n2)cc1 | 0.22% (active) | -13.9% (active) | 33% | 36.3% | -19.8% (active) | 11.8% | -96.4% (active) | -40.9% (active) | -42.1% (active) | -8.67% (active)
O=C(CCl)N1c2ccccc2Sc2ccc3ccccc3c21 | -51.3% (active) | -76.1% (active) | 3.3% (active) | 69.7% | 0.19% (active) | -86.6% (active) | 22.9% | -0.738% (active) | -78.3% (active) | 19.6%
CCCCCCCCCCCC(=O)NCCCN(C)C | 93.8% | 65.5% | 75.2% | 102% | 75% | 75.5% | 105% | 101% | 69% | 91.9%
CCOC(=O)c1ccc(NC(=O)Nc2nncs2)cc1 | 17.5% | 1.75% (active) | 19.6% | 58.3% | 17.3% | 20.7% | -21.2% (active) | 31.2% | 13% | 42.2%
Nc1ncc(-c2ccc(C(F)(F)F)cc2)c(NC2CCCCCC2)n1 | 73.7% | 31.5% | 57.8% | 49.9% | 22.5% | 12% | 3.53% (active) | 0.46% (active) | 48% | 33.7%

Reference: PubChem BioAssay (NCI)
